Compounds with a hit are over-represented: about 13% of the library has one in this group of screens.
HCV inhibitor: blocks hepatitis C virus | Huh7.5.1 HCVcc-Cre infection, luciferase reporter, 44 h | Potency, µM (highest dose often 41.8 µM), hits mostly inhibitors | 340,000 tested, 3.4% active; active means well fitted inhibition curve with a large enough effect; inconclusive means small, poorly fitted or top-dose-only effect, or another doubt; inactive means no such curve, though single readings can be large or run the other way
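Whole-lifecycle infectious HCVcc-Cre system; cells 1,000/well, compound then virus (~0.5 moi) added 4 h after plating, 44 h culture. Luciferase read 15 sec following 15 min substrate incubation, room temp.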
Shiga inhibitor: Shiga toxin inhibition; 290,000 tested, 9.2% active; inhibition, % at 38.7 µM; AID 2315; Vero cells, Shiga toxin protein synthesis inhibition reporter; in the data active means inhibition mostly above about 28%, no sharp cut-off; inactive means mostly below about 43%
MARV entry inh: blocks Marburg virus binding to or entry into cells; Marburg virus pseudotyped entry inhibition, cell reporter; Potency, µM (highest dose often 37.8 µM), usual class: inhibitors; 300,000 tested, 1.8% active; AID 540276; calls by dose curve; tested in HEK293 cells
FMDV antiviral: antivirals against foot and mouth disease virus. FMDV antiviral cell-based qHTS. Potency, µM (doses to about 57.9 µM), actives largely listed as inhibitors. 410,000 tested, 1.2% active. AID 1159524; calls by dose curve; tested in HEK293T cells; further: read-out not given here; nearly all actives have a fitted effect of over 45% in size
Lassa entry inh: blocks Lassa virus binding to or entry into cells; Lassa virus pseudotype entry inhibition, cell reporter; 300,000 tested, 1.2% active; Potency, µM (doses to about 37.9 µM), most hits filed as inhibitors; calls by dose curve; tested in HEK293 cells; further: nearly all actives have a fitted effect of over 50% in size
CHX counter: affects cycloheximide protein synthesis inhibition readout, counter-screen. cell reporter, cycloheximide protein synthesis inhibition counterscreen. max response, %. 300,000 tested, 12% active; in the data active means max response mostly above about 13%, no sharp cut-off; inactive means mostly below about 14%; further: read at 38.3 µM for the half of the compounds with a filed dose
Hits are given with their value; - = inactive; ? = inconclusive; . = no result shown; + = active, no number.

SMILES	HCV inhibitor	Shiga inhibitor	MARV entry inh	FMDV antiviral	Lassa entry inh	CHX counter
COc1ccc(-n2cccc2C=O)cc1	-	-	?	-	-	-
CCc1ccc(-c2nc(SCC(=O)N3CCOCC3)n[nH]2)cc1	-	29	-	-	-	11
Cc1ccc(NC(=S)Nc2cccc3ccccc23)cc1	-	78	-	-	-	90
COC(C(=O)Nc1ccccc1F)c1ccccc1 (centres undefined)	-	-	-	-	-	-
COc1ccccc1OCc1nc(-c2cccc(C)c2)no1	.	.	?	-	-	.
CC(OC(=O)CCc1nc2ccccc2c(=O)[nH]1)C(=O)Nc1ccc2c(c1)OCO2 (centres undefined)	-	-	.	-	.	-
Cc1nc2ccccc2c2nc3ccccc3n12	?	-	-	.	-	-
CN(C(=O)COC(=O)/C=C/c1cccs1)C1CCCCC1	-	.	?	-	-	.
O=C(CCc1ccccc1)N/N=C/c1cccc(O)c1	-	-	.	-	.	14.5
CC(C)OCCCNC(=O)CN1CCN(Cc2ccccc2Cl)C1=O	-	-	-	-	-	-
Cc1cc(N/N=C/c2c[nH]c3ccccc23)c2ccccc2n1	-	-	?	-	-	-
c1csc(-c2nnsc2-c2nc3ccccc3[nH]2)c1	-	-	-	-	-	-
COc1cc(/C=N/NC(=O)c2ccc(O)cc2)ccc1OCC(=O)N1CC(C)OC(C)C1 (centres undefined)	-	36.9	-	-	-	14.1
O=C(NCCc1ccccc1)c1cccc([N+](=O)[O-])c1	-	+	?	-	-	82.2
COc1ccc2oc(C)c(C(=O)c3ccc(C)cc3)c2c1	-	36	.	-	.	22
COc1ccc(Br)cc1C(=O)Nc1ccc(Cc2ccncc2)cc1	?	-	-	-	-	-
CCOc1ccc(NC(=O)NC23CC4CC(CC(C4)C2)C3)cc1	-	-	?	-	11µM	15
Cc1ncc(CO)c(/C=N/Nc2ccc(C(F)(F)F)cn2)c1O	?	-	3.98µM	-	?	-
Fc1ccc(NC(=S)Nc2cccc3ccccc23)cc1	-	70	.	-	.	42
CCC(C)Nc1nc(N)c([N+](=O)[O-])c(NCc2ccccc2)n1 (centres undefined)	11µM	-	.	?	.	-
COc1cccc2cc(C(C)OC(=O)Nc3ccc(C)cc3)oc12 (centres undefined)	?	-	-	-	-	-
O=C(CNC(=O)c1ccccn1)N/N=C/c1ccccc1	-	-	-	-	-	-
CCCC(=O)N/C(N)=N/c1nc(C)c2ccccc2n1	?	-	?	-	?	17
CCOc1c(Br)cc(C(N)=O)cc1OCc1ccccc1	?	-	?	-	12µM	-
CC(C)N1C(=O)/C(=C/C=C/c2ccco2)C(=O)N(Cc2ccco2)C1=O	?	-	4µM	18µM	?	-
SMILES	HCV inhibitor	Shiga inhibitor	MARV entry inh	FMDV antiviral	Lassa entry inh	CHX counter
O=C(COc1ccc2c3c(c(=O)oc2c1)CCCC3)N1CCN(c2ccc(F)cc2)CC1	10µM	-	.	-	.	-
CC(=O)Nc1ccc(/C=N/Nc2nc3ccccc3s2)cc1	-	72.3	.	-	.	54.4
CCN(Cc1cnn(C)c1)C(=O)c1cc(COc2ccc3c(c2)CCCC3)on1	22µM	-	.	-	.	-
Cc1ccc(S(=O)(=O)N2CCN(C(=O)NCc3ccc(F)cc3)CC2)c(C)c1	-	-	?	-	-	-
CCOC(=O)Cn1nc(C)c([N+](=O)[O-])c1C	-	-	-	-	-	-
Cc1cccc(-c2noc(CN(C(=O)c3ccc4c(c3)OCO4)C(C)C)n2)c1	?	-	?	?	-	-
CC(=O)C(C)Oc1ccc2c3c(c(=O)oc2c1)CCCCC3 (centres undefined)	35.5µM	82.6	-	-	-	49.7
Cc1cccc(/C=N/NC(=O)c2ccc(F)cc2)n1	-	39.8	.	-	.	20.0
CCOc1ccccc1C1c2cc3c(cc2OC(C)(N2CCCC2)C1C)OCO3 (centres undefined)	?	.	-	-	-	.
CC(=O)NCCc1ccc(S(=O)(=O)Nc2ccc(NC(=O)c3ccc(F)cc3)cc2)cc1	10µM	-	-	-	-	-
CC(SCc1cn2cc(Cl)ccc2n1)C(=O)O (centres undefined)	-	-	-	-	-	-
COc1ccc(S(=O)(=O)N2CCOC2CNC(=O)C(=O)NCc2cccnc2)cc1C (centres undefined)	-	-	-	-	-	-
Cc1ccnc(NC(=S)NC(=O)c2cccs2)c1	-	159.7	?	-	?	77.7
Cc1ccc(C(C)C)c(OCC(=O)Nc2ccc3c(c2)nc(CCN2CCCCC2)n3C)c1	10µM	-	.	-	.	-
COc1ccc(OC)c2sc(N(CCCN(C)C)C(=O)c3ccc(S(=O)(=O)N4CCc5ccccc5C4)cc3)nc12	3.98µM	.	.	.	.	.
COc1ccc(NS(=O)(=O)c2ccc(C)c(C(=O)N3CCC3)c2)cc1	?	.	-	-	?	.
CN(C)c1ccc(-c2n(C)c3ccccc3[n+]2C)cc1	8.9µM	52	?	.	?	27
COCCNC(=O)C(c1ccco1)N(C(=O)Cn1nnc2ccccc21)c1cccc(C)c1C (centres undefined)	-	-	-	-	?	-
COc1cccc(OCc2nc3ccccc3n2C)c1	.	.	?	-	-	.
Cc1nn(-c2ccccc2)c(Cl)c1/C=N/NC(=O)c1ccco1	-	104	?	-	-	52
Cc1ccccc1Cn1c(=O)n(CCCC(=O)NCc2ccco2)c(=O)c2ccccc21	-	-	-	?	-	14.2
Oc1ccc(/C=N/NC(=S)NCC2CCCO2)cc1 (centres undefined)	-	-	-	-	-	-
COC(=O)c1c(CSc2cccc(C)c2)noc1C(=O)NCc1ccco1	-	-	.	-	.	21.5
C(=Cc1c[nH]c2ccccc12)c1ccc2ccccc2n1	5.62µM	.	2.24µM	?	?	.
Cc1ccc(CCNc2ncnc3onc(-c4ccc(Cl)cc4)c23)cc1	.	.	-	-	?	.
SMILES	HCV inhibitor	Shiga inhibitor	MARV entry inh	FMDV antiviral	Lassa entry inh	CHX counter
CCCSC1=N/C(=C\c2ccsc2)C(=O)S1	-	-	-	-	-	-
CC(=O)N1CCN(C(=O)c2ccc(-c3cccc(C(F)(F)F)c3)o2)CC1	?	.	-	-	-	.
Cc1cc(C(=O)NCc2ccccc2Br)no1	-	-	-	-	-	16
CS(=O)(=O)Nc1ccc(C2=NN(C(=O)C3CCCCC3)C(c3cccs3)C2)cc1 (centres undefined)	-	-	?	20µM	?	-
CNC(=O)/C(C#N)=C/c1ccc(-c2nc3ccccc3s2)o1	-	54.9	?	-	-	42.5
CCOc1ccc(N(CC(=O)Nc2cccc(Br)c2)S(C)(=O)=O)cc1	?	64	.	-	.	26
C/C(CC(=O)Nc1ccc(C)c(Cl)c1)=N\NC(=O)c1ccccn1	-	77	-	-	-	51
COc1ccccc1NC(=O)CSc1nnc2c(n1)[nH]c1ccccc12	.	.	-	?	11µM	.
COc1cccc(-c2c(-c3cc(OC)cc(OC)c3)n(C)c3ccc(-c4ccc(OC)nc4)cc23)c1	-	.	-	-	.	.

Source: PubChem BioAssay
